For some of these results: Entries with a potency or affinity are not part of this list. The source made the active and inactive calls. Unless noted, the rule behind the calls is not given here.
Key:
[1] = antimalarial activity against Dd2 strain (AID 2302;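 active = growth inhibition above 50% at the single 2 µM test dose, taken to imply half-maximal potency below 2 µM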;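 note: 0% = DMSO untreated growth and 100% = chloroquine plus artemisinin killed control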); settings: P. falciparum Dd2 in RBCs, LDH growth readout, 72 h; at 2 µM; stronger effect = higher value
[2] = HepG2 cytotoxicity, primary screen, cytotoxicity control for P. falciparum antimalarial project, cell-based, ATP luminescence (AID 2303;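 active = inhibition above 50%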;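 note: 0% = DMSO wells and 100% = digitonin-killed cells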); settings: HepG2 viability, 24-48 h, at 10 µM, stronger effect = higher value
[3] = biological target: L-lactate dehydrogenase (Plasmodium falciparum (isolate CDC / Honduras)) (UniProt Q27743); assay: PfLDH activity inhibition – cell lysate, 3D7 strain, counter-screen for P. falciparum growth inhibition project (AID 2304);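 note: 0% = vehicle and 100% = reference inhibitor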; settings: P. falciparum 3D7 crude extract, LDH APAD/NBT absorbance; at 2 µM; stronger effect = higher value
[4] = inhibition of 3D7 malaria parasite growth – strain 3D7 (AID 2306);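 note: 0% = DMSO wells and 100% = chloroquine plus artemisinin control wells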; settings: P. falciparum 3D7 erythrocytic growth, LDH absorbance, 72 h; at 2 µM; stronger effect = higher value
[5] = biological target: Calcium-dependent protein kinase 1 (Plasmodium falciparum (isolate 3D7)) (UniProt P62344); assay: PfCDPK1 kinase inhibitors, biochemical, TCAMS library (AID 1159585; cut-off not given, nearly all actives have IC50 up to about 0.98 µM;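 note: inhibitors leave more ATP so luminescence rises with inhibition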); settings: recombinant PfCDPK1, Kinase-Glo ATP depletion luminescence
[6] = biological target: Plasmodium falciparum protein kinase 6 (PK6, PF3D7_1337100) (UniProt Q8IDW1); assay: PfPK6 kinase inhibitors, biochemical, TCAMS library (AID 1159586); settings: recombinant PfPK6, Kinase-Glo ATP depletion luminescence
[7] = biological target: Protein kinase 7 (PK7), Plasmodium falciparum 3D7 (PF3D7_0213400) (UniProt Q7YTF7); assay: inhibition of Plasmodium PK7 catalytic activity – biochemical, TCAMS antimalarial set, Kinase-Glo luminescence (AID 1159587); settings: recombinant PfPK7, Kinase-Glo ATP depletion luminescence
[8] = biological target: Calcium-dependent protein kinase 4 (Plasmodium falciparum (isolate 3D7)) (UniProt Q8IBS5); assay: PfCDPK4 kinase inhibitors, biochemical, TCAMS library (AID 1159588; cut-off not given, nearly all actives have IC50 up to about 0.91 µM); settings: recombinant PfCDPK4, Kinase-Glo ATP depletion luminescence
Chain of Calcium-dependent protein kinase 4 (Plasmodium falciparum (isolate 3D7)) (Q8IBS5 whole entry, looked up): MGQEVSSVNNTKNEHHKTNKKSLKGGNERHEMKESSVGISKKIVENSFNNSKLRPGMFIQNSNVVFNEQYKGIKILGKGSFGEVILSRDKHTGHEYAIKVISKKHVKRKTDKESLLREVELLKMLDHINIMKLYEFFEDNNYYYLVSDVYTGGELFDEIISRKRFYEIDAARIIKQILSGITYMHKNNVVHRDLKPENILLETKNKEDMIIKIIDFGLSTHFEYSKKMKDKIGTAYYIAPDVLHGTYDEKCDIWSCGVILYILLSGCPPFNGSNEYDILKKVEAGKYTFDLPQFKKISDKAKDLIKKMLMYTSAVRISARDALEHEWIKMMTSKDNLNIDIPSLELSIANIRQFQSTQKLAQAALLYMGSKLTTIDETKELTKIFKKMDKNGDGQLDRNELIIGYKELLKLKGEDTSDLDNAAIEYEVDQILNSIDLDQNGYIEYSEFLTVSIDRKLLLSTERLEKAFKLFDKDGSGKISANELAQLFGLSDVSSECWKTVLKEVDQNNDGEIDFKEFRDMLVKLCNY

Chain of Plasmodium falciparum protein kinase 6 (PK6, PF3D7_1337100) (Q8IDW1 1-305): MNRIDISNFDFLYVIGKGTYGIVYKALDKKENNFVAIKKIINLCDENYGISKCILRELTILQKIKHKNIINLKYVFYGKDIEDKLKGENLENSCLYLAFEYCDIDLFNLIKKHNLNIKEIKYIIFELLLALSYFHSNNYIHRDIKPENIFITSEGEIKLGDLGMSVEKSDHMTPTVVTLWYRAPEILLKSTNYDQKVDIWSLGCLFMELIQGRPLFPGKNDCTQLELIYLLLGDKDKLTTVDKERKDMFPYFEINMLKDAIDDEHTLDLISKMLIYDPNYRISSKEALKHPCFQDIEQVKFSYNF
Chain of Calcium-dependent protein kinase 1 (Plasmodium falciparum (isolate 3D7)) (P62344 whole entry, looked up): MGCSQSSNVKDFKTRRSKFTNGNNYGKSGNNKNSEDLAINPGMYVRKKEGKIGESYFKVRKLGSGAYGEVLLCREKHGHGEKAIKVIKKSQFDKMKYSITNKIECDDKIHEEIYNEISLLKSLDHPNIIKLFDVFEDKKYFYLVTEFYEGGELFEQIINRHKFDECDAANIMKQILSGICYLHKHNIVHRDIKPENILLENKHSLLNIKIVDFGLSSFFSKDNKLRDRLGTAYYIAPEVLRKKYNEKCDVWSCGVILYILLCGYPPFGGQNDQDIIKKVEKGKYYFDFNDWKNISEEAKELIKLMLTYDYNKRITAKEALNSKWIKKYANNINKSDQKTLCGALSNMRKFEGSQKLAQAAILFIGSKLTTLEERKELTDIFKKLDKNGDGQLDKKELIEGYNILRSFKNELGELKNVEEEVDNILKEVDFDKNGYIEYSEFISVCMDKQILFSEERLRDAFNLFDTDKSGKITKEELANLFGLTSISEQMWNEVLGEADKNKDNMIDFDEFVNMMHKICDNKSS
Chain of L-lactate dehydrogenase (Plasmodium falciparum (isolate CDC / Honduras)) (Q27743 whole entry, looked up): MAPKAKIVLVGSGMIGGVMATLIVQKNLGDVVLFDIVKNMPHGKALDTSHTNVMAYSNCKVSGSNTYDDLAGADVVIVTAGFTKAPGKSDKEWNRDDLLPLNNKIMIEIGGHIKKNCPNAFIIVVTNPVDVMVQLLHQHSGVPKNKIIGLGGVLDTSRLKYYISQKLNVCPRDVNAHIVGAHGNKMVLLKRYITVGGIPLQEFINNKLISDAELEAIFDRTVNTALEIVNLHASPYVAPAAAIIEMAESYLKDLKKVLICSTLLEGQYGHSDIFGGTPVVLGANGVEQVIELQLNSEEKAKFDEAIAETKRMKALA
Chain of Protein kinase 7 (PK7), Plasmodium falciparum 3D7 (PF3D7_0213400) (Q7YTF7 1-343): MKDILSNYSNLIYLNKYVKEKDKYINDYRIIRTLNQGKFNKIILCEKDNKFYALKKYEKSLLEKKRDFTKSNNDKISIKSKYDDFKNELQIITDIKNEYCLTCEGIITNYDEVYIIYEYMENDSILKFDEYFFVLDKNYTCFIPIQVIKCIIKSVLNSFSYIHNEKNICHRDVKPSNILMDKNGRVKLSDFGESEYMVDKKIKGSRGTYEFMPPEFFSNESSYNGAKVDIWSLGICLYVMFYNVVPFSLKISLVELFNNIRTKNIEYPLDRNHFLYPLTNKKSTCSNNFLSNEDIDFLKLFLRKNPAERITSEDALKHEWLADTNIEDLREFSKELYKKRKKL

N#Cc1cccc(-c2cnc(N)c(-c3nc4ccc(S(N)(=O)=O)cc4[nH]3)c2)c1
inactive: inhibition [2] 16% | inhibition [3] -5% | outcome [5] | outcome [6] | outcome [7] | outcome [8]
active: growth inhibition [1] 99% | growth inhibition [4] 100%

O=C(Cc1cnc[nH]1)Nc1cccc(-c2ccc(-c3nc4ccc(F)cc4[nH]3)s2)c1
inactive: inhibition [2] 4% | inhibition [3] -12% | outcome [5] | outcome [6] | outcome [7] | outcome [8]
active: growth inhibition [1] 94% | growth inhibition [4] 101%

CCc1cccc(-n2c(=O)c3cccnc3n2CC(=O)NCc2ccccc2Cl)c1
active: growth inhibition [4] 98%
inactive: growth inhibition [1] 19% | inhibition [2] 25% | inhibition [3] -8% | outcome [5] | outcome [6] | outcome [7] | outcome [8]

CCCCCCNC(=O)C(N)CCCC(N)C(=O)NCCCCCC (stereo not drawn)
inactive: growth inhibition [1] -5% | inhibition [2] -2% | inhibition [3] -2% | outcome [5] | outcome [6] | outcome [7] | outcome [8]
active: growth inhibition [4] 99%

COc1ccc2nc3cc(Cl)ccc3c(NCCN(C)C)c2c1
active: growth inhibition [1] 100% | growth inhibition [4] 102%
inactive: inhibition [2] 4% | inhibition [3] -2% | outcome [5] | outcome [6] | outcome [7] | outcome [8]

CC(C)CNC(=O)c1cncc(-c2ccc(CN(C)C3CCN(C)CC3)cc2)c1
inactive: inhibition [2] 15% | inhibition [3] -1% | outcome [5] | outcome [6] | outcome [7] | outcome [8]
active: growth inhibition [1] 84% | growth inhibition [4] 101%

Fc1ccc2nc(-c3ccc(-c4ccc(CNCCN5CCNCC5)cc4)cc3)[nH]c2c1
inactive: inhibition [3] -3% | outcome [5] | outcome [6] | outcome [7] | outcome [8]
active: growth inhibition [1] 70% | inhibition [2] 94% | growth inhibition [4] 96%

COc1ccccc1C1CCN(C2CCC(NC(=O)c3cc(-c4ccc(Cl)cc4)cs3)CC2)CC1 (stereo not drawn)
inactive: inhibition [3] -1% | outcome [5] | outcome [6] | outcome [7] | outcome [8]
active: growth inhibition [1] 100% | inhibition [2] 61% | growth inhibition [4] 101%

CCCNCCc1ccc(NS(=O)(=O)c2cccc(-c3ccc(Cl)cc3)c2)cc1
inactive: growth inhibition [1] 36% | inhibition [2] 36% | inhibition [3] 0% | outcome [5] | outcome [6] | outcome [7] | outcome [8]
active: growth inhibition [4] 101%

CCNc1cc(C(=O)N[C@@H](Cc2ccccc2)[C@H](O)CNC(C)(C)CCCC(C)C)cc(N2CCCC2=O)c1
active: growth inhibition [1] 81% | growth inhibition [4] 100%
inactive: inhibition [2] -12% | inhibition [3] -1% | outcome [5] | outcome [6] | outcome [7] | outcome [8]

COc1ccc(NC(=O)Nc2ccc(C)c(-c3ccc(C(=O)NCCN4CCCC4)cc3)c2)cc1
active: growth inhibition [4] 95%
inactive: growth inhibition [1] 1% | inhibition [2] 18% | inhibition [3] 3% | outcome [5] | outcome [6] | outcome [7] | outcome [8]

COc1ccc(N2CCN(CCc3ccc(NC(=O)c4ccc([N+](=O)[O-])cc4)cc3)CC2)c(OC)c1
active: growth inhibition [4] 83%
inactive: growth inhibition [1] 0% | inhibition [2] 45% | inhibition [3] 1% | outcome [5] | outcome [6] | outcome [7] | outcome [8]

O=S(=O)(c1c(Cl)cccc1Cl)N1CCCCC(c2ccc(C(F)(F)F)cc2)=N1
inactive: inhibition [2] 11% | inhibition [3] -2% | outcome [5] | outcome [6] | outcome [7] | outcome [8]
active: growth inhibition [1] 98% | growth inhibition [4] 99%

CC(C)n1ncc2c3c(N)nc(N)nc3ccc21
inactive: growth inhibition [1] 6% | inhibition [3] -3% | outcome [5] | outcome [6] | outcome [7] | outcome [8]
active: inhibition [2] 64% | growth inhibition [4] 98%

CN(C)CCOc1cccc(NC(=O)Nc2ccc(-c3ccccc3)cc2)c1
active: growth inhibition [4] 90%
inactive: growth inhibition [1] 16% | inhibition [2] 11% | inhibition [3] -1% | outcome [5] | outcome [6] | outcome [7] | outcome [8]

CC(C)c1ccc(NC(=O)c2ccc(C(=O)NC3CCN(CC4CCCCC4)CC3)cc2)cc1
inactive: growth inhibition [1] 5% | inhibition [2] 34% | inhibition [3] -2% | outcome [5] | outcome [6] | outcome [7] | outcome [8]
active: growth inhibition [4] 98%

Cc1nnc2sc(-c3cccc(NC(=O)c4ccc(N5CCCCC5)c([N+](=O)[O-])c4)c3)nn12
inactive: growth inhibition [1] 20% | inhibition [2] 3% | inhibition [3] -3% | outcome [5] | outcome [6] | outcome [7] | outcome [8]
active: growth inhibition [4] 87%

CC(C)N1CCC(N(Cc2ccc(-c3ccc(C(F)(F)F)cc3)cc2)C(=O)Cn2c(CCc3cccc(F)c3F)nc(=O)c3cccnc32)CC1
inactive: inhibition [3] 6% | outcome [5] | outcome [6] | outcome [7] | outcome [8]
active: growth inhibition [1] 80% | inhibition [2] 100% | growth inhibition [4] 100%

CCN(CC)CCCN(C(=O)Nc1c(Cl)cncc1Cl)c1nc(-c2ccc(F)cc2)cs1
active: growth inhibition [1] 93% | growth inhibition [4] 101%
inactive: inhibition [2] 37% | inhibition [3] -5% | outcome [5] | outcome [6] | outcome [7] | outcome [8]

O=C(CCn1cncn1)N1CCCC(c2[nH]c3ccccc3c2-c2ccncc2)C1 (stereo not drawn)
inactive: inhibition [2] 1% | inhibition [3] -1% | outcome [5] | outcome [6] | outcome [7] | outcome [8]
active: growth inhibition [1] 79% | growth inhibition [4] 97%

COc1ccc(-c2cc(C(=O)N[C@@H](Cc3ccccc3)C(=O)NCCN3CCCCC3)ccc2O)cc1
inactive: growth inhibition [1] -3% | inhibition [2] -3% | inhibition [3] 1% | outcome [5] | outcome [6] | outcome [7] | outcome [8]
active: growth inhibition [4] 96%

CC(C)CCOc1ccc(NC(=O)c2cccs2)cc1
inactive: inhibition [2] 11% | inhibition [3] -3% | outcome [5] | outcome [6] | outcome [7] | outcome [8]
active: growth inhibition [1] 95% | growth inhibition [4] 95%

O=C(/C=C/c1ccc(Cl)c(Cl)c1)NCCCCCCN1CCN(C(=O)Nc2ccc(F)c(Cl)c2)CC1
inactive: growth inhibition [1] 2% | inhibition [2] 40% | inhibition [3] -7% | outcome [5] | outcome [6] | outcome [7] | outcome [8]
active: growth inhibition [4] 86%

C=CCCCNCC(NCCCNc1cc(=O)c2ccccc2[nH]1)c1cc(Br)cc(Br)c1 (stereo not drawn)
inactive: growth inhibition [1] 19% | inhibition [2] -3% | inhibition [3] -1% | outcome [5] | outcome [6] | outcome [7] | outcome [8]
active: growth inhibition [4] 94%

COc1ccc(-c2cccc(NC(=O)c3cccc(Cl)c3)c2)cc1CN1CCC(O)CC1
active: growth inhibition [4] 98%
inactive: growth inhibition [1] 16% | inhibition [2] 38% | inhibition [3] 5% | outcome [5] | outcome [6] | outcome [7] | outcome [8]

N#Cc1cncc(-c2nc3c(N4CCC(Cc5ccccc5)CC4)cccc3n2C2CCNC2)c1 (stereo not drawn)
inactive: growth inhibition [1] 7% | inhibition [2] 5% | inhibition [3] -1% | outcome [5] | outcome [6] | outcome [7] | outcome [8]
active: growth inhibition [4] 88%

c1cc(CNCCc2ccncc2)cc(-c2ccc(-c3nc4ccccc4[nH]3)s2)c1
inactive: inhibition [2] 1% | inhibition [3] -3% | outcome [5] | outcome [6] | outcome [7] | outcome [8]
active: growth inhibition [1] 97% | growth inhibition [4] 101%

CCCCNC(=O)[C@H](Cc1ccccc1)NC(=O)c1ccc(O)c(-c2ccc(Cl)c(Cl)c2)c1
active: growth inhibition [1] 97% | growth inhibition [4] 98%
inactive: inhibition [2] -8% | inhibition [3] 3% | outcome [5] | outcome [6] | outcome [7] | outcome [8]

COc1cc(CNC2Cc3ccccc3C2)ccc1Oc1ccc2nc[nH]c2c1
inactive: inhibition [2] 30% | inhibition [3] -1% | outcome [5] | outcome [6] | outcome [7] | outcome [8]
active: growth inhibition [1] 50% | growth inhibition [4] 98%

Cc1c(CNCCCNc2cc(=O)c3ccccc3[nH]2)sc(-c2ccco2)c1Br
inactive: growth inhibition [1] 39% | inhibition [2] -4% | inhibition [3] -1% | outcome [5] | outcome [6] | outcome [7] | outcome [8]
active: growth inhibition [4] 93%

N#Cc1ccccc1C(=O)N(Cc1cncn1Cc1cccc(F)c1)CC1CC1
inactive: inhibition [2] 0% | inhibition [3] -1% | outcome [5] | outcome [6] | outcome [7] | outcome [8]
active: growth inhibition [1] 92% | growth inhibition [4] 101%

Cc1noc(C)c1-c1ccc2c(Nc3ccc(Cl)cc3)c(C(N)=O)cnc2c1
inactive: inhibition [2] 9% | inhibition [3] 7% | outcome [5] | outcome [6] | outcome [7] | outcome [8]
active: growth inhibition [1] 67% | growth inhibition [4] 94%

CCC(CC)n1c(COC)cc2c3c(N)nc(N)nc3ccc21
active: inhibition [2] 71% | growth inhibition [4] 95%
inactive: growth inhibition [1] 0% | inhibition [3] -4% | outcome [5] | outcome [6] | outcome [7] | outcome [8]

Cc1cccc(CN2CCCN(Cc3ccc(C(=O)Nc4ccc(C(C)(C)C)cc4)cc3)CC2)c1
active: inhibition [2] 57% | growth inhibition [4] 97%
inactive: growth inhibition [1] 4% | inhibition [3] -7% | outcome [5] | outcome [6] | outcome [7] | outcome [8]

Nc1nc(N)c2cc(NS(=O)(=O)c3ccc(-c4ccccc4)cc3)ccc2n1
inactive: inhibition [2] 7% | inhibition [3] -3% | outcome [5] | outcome [6] | outcome [7] | outcome [8]
active: growth inhibition [1] 54% | growth inhibition [4] 102%

CCCCCC(C)C(C)c1cc(O)c2c(c1)OC(C)(C)CC2(O)c1ccnn1C (stereo not drawn)
active: growth inhibition [1] 95% | growth inhibition [4] 98%
inactive: inhibition [2] 20% | inhibition [3] 4% | outcome [5] | outcome [6] | outcome [7] | outcome [8]

Cn1ccc(-c2cccc(Nc3ccnc4cc(-c5nccs5)ccc34)c2)n1
inactive: inhibition [2] 39% | inhibition [3] -1% | outcome [5] | outcome [6] | outcome [7] | outcome [8]
active: growth inhibition [1] 94% | growth inhibition [4] 101%

COC(=O)c1cccc(CNCc2ccc(-c3ccc(-c4nc5ccc(F)cc5[nH]4)s3)cc2)c1
active: growth inhibition [1] 82% | growth inhibition [4] 101%
inactive: inhibition [2] 4% | inhibition [3] 7% | outcome [5] | outcome [6] | outcome [7] | outcome [8]

O=C1C=Cc2ccccc2/C1=C/c1sc(=NCc2ccccc2)n(Cc2ccccc2)c1O
inactive: inhibition [2] 0% | inhibition [3] -7% | outcome [5] | outcome [6] | outcome [7] | outcome [8]
active: growth inhibition [1] 98% | growth inhibition [4] 98%

Cc1cc(C)c2oc(-c3cccc(NC(=O)c4ccc([N+](=O)[O-])o4)c3C)nc2c1
inactive: inhibition [2] -1% | inhibition [3] 0% | outcome [5] | outcome [6] | outcome [7] | outcome [8]
active: growth inhibition [1] 67% | growth inhibition [4] 90%

O=C(Nc1ccc(C(F)(F)F)cc1)NC1CCN(c2ccnc3cc(Cl)ccc23)CC1
inactive: inhibition [2] 22% | inhibition [3] -3% | outcome [5] | outcome [6] | outcome [7] | outcome [8]
active: growth inhibition [1] 74% | growth inhibition [4] 102%

Reference: PubChem BioAssay
